Laboratory results reported in PubChem BioAssay (EPA / NIEHS).
Records with an inconclusive call do not appear. The source made the active and inactive calls. How the source made its calls, unless noted: active means hit-call score of the fitted dose curve at least 0.9, where 1 is the maximum; inactive means score below 0.9.

Assays:
[1] = BSK_3C_Vis: BioMAP Diversity Plus: 3C Assay for Morphology Visualization (AID 2283025); conditions: primary human endothelial cells (HUVEC);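 further: fitted both ways so gain or loss versus DMSO counts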
Method in brief: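 Human umbilical vein endothelial cells in the 3C system were imaged by light microscopy 24 h after chemical dosing to record cell morphology. Activity was fitted bidirectionally against DMSO as negative control and baseline; the endpoint serves as a background control.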

[2] = read-out: Transforming growth factor beta 1 (TGFb1), TGFB1 (gene 7040); assay: BSK_BE3C_TGFb1: BioMAP Diversity Plus: BE3C Assay for Transforming growth factor beta 1 (TGFb1) Biomarker Activity (AID 2283036); conditions: primary human bronchial epithelial cells; actives raise or lower the signal
Method in brief: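 Human primary bronchial epithelial cells (BE3C system) were dosed with chemical and TGF-b1 levels measured by ELISA at 24 h. Activity was fitted bidirectionally relative to DMSO negative control as baseline.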

[3] = read-out: Transforming growth factor beta 1 (TGFb1), TGFB1 (gene 7040); assay: BSK_KF3CT_TGFb1: BioMAP Diversity Plus: KF3CT Assay for Transforming growth factor beta 1 (TGFb1) Biomarker Activity (AID 2283072); conditions: primary human keratinocytes with fibroblasts; actives raise or lower the signal
Method in brief: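 Human keratinocyte plus foreskin fibroblast primary co-culture, dosed with chemical for 24 h. TGF-b1 quantified by ELISA. Activity fitted bidirectionally against DMSO negative control as baseline.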

[4] = target: human Peripheral-type Benzodiazepine Receptor (PBR), TSPO (gene 706) (UniProt P30536); assay: NVS_MP_hPBR: NovaScreen (NVS) Membrane Protein Assay for human Peripheral-type Benzodiazepine Receptor (PBR) (AID 2283331; active means hit-call score of the fitted dose curve at least 0.9, where 1 is the maximum;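 further: hits reduce radioligand binding relative to DMSO baseline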)
Method in brief: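 Radioligand displacement on human colonic cell membranes, 1 h incubation; bound radioactivity by filtration and scintillation counting. Primary screen in duplicate at 25 uM single concentration, actives followed up in concentration series; loss of binding versus DMSO.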

[5] = target: rat Peripheral-type Benzodiazepine Receptor (PBR), Tspo (gene 24230) (UniProt P16257); assay: NVS_MP_rPBR: NovaScreen (NVS) Membrane Protein Assay for rat Peripheral-type Benzodiazepine Receptor (PBR) (AID 2283335; active means hit-call score of the fitted dose curve at least 0.9, where 1 is the maximum)
Method in brief: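 Radioligand displacement, rat kidney membrane prep, 1 h exposure, filter-based scintillation read; DMSO baseline, loss-of-signal scored. Primary screen at 25 uM in duplicate, actives followed up in concentration series.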

[6] = read-out: Plasminogen activator inhibitor-1 (PAI1), SERPINE1 (gene 5054); assay: BSK_MyoF_PAI1: BioMAP Diversity Plus: MyoF Assay for Plasminogen activator inhibitor-1 (PAI1) Biomarker Activity (AID 2284256); conditions: primary human lung fibroblasts;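 further: PAI-1 protein level measured by ELISA in fibroblast cultures; PAI-1 read 24 h after compound addition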
Method in brief: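 In this multiplexed primary-cell system, fibroblasts from human lung received compound for 24 h before ELISA detection of PAI-1; overt toxicity was checked by SRB (0.1%, TCA-fixed, 560 nm) in parallel wells.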

[7] = read-out: Interleukin-8 (IL8), CXCL8 (gene 3576); assay: BSK_MyoF_IL8: BioMAP Diversity Plus: MyoF Assay for Interleukin-8 (IL8) Biomarker Activity (AID 2284261); conditions: primary human lung fibroblasts
Method in brief: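 DMSO-normalised, upward-fitted IL-8 ELISA signal; human lung fibroblasts, 24 h chemical treatment.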

[8] = read-out: Decorin, DCN (gene 1634); assay: BSK_MyoF_Decorin: BioMAP Diversity Plus: MyoF Assay for Decorin Biomarker Activity (AID 2284265); conditions: primary human lung fibroblasts
Method in brief: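 In this multiplexed fibroblast system, secreted or surface decorin is detected by ELISA one day after dosing, with increases scored against the DMSO vehicle.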

[9] = BSK_MyoF_SRB: Viability Assessment in the BioMAP Diversity Plus: MyoF Assay (AID 2284267); conditions: primary human lung fibroblasts;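 further: total protein by SRB absorbance in parallel cultures as cytotoxicity measure; cells assessed 24 h after compound addition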
Method in brief: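 Human lung fibroblasts dosed with chemical and assessed 24 h later for overt cytotoxicity in parallel cultures. Total protein quantified by sulforhodamine B staining (0.1% SRB after 10% TCA fixation), read at 560 nm, analysed in positive direction versus DMSO baseline.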

[10] = read-out: Matrix Metallopeptidase 1 (MMP1), MMP1 (gene 4312); assay: BSK_MyoF_MMP1: BioMAP Diversity Plus: MyoF Assay for Matrix Metallopeptidase 1 (MMP1) Biomarker Activity (AID 2284268); conditions: primary human lung fibroblasts
Method in brief: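 Fibroblasts from human lung receive compound for 24 h before ELISA quantitation of MMP1. DMSO serves as baseline, and the endpoint is fitted for signal gain.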

[11] = target: Estrogen receptor (Homo sapiens) (UniProt P03372); assay: ATG_ERa_TRANS: Attagene TRANS-FACTORIAL HepG2 Assay for human Estrogen Receptor alpha (ERa) (AID 2282970; active means hit-call score of the fitted dose curve at least 0.9, where 1 is the maximum); conditions: HepG2 Attagene TRANS ERa GAL4 reporter, mRNA
Method in brief: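 Multiplexed cell-based reporter format in HepG2: chimeric ERa-Gal4 protein drives GAL4-UAS reporter transcription. Fluorescent reporter mRNA quantified by capillary electrophoresis 24 hours after dosing; endpoint fitted as signal gain against DMSO.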

[12] = CEETOX_H295R_MTT_cell_viability: Viability Assessment in the CeeTox HT-H295R MTT Assay (AID 2283718)
Method in brief: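 Human H295R adrenal cells, prestimulated 48 h with 10 uM forskolin, were exposed 48 h to chemicals in 0.1% DMSO. Viability was measured in the same wells by MTT (0.5 mg/ml, 4 h, 37 C), absorbance 570/650 nm, as percent of controls.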

[13] = target: human Phosphodiesterase 10 (PDE10), PDE10A (gene 10846) (UniProt Q9Y233); assay: NVS_ENZ_hPDE10: NovaScreen (NVS) Enzymatic Assay for human Phosphodiesterase 10 (PDE10) (AID 2283195; active means hit-call score of the fitted dose curve at least 0.9, where 1 is the maximum)
Method in brief: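 Recombinant human PDE10 with fluorescent substrate, 1 h, product separated by electrophoretic mobility shift. Loss of enzyme activity fitted against DMSO; initial screen 25 uM in duplicate, actives run to 50 uM maximum.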

[14] = target: Retinoic acid receptor alpha (Homo sapiens) (UniProt P10276); assay: ATG_RARa_TRANS: Attagene TRANS-FACTORIAL HepG2 Assay for human Retinoic Acid Receptor alpha (RARa) (AID 2283005; active means hit-call score of the fitted dose curve at least 0.9, where 1 is the maximum)
Method in brief: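 HepG2 transiently transfected with multiplex GAL4-UAS reporter units including a human RARa–GAL4 chimera; 24 h compound exposure. Reporter mRNA quantified by RT-PCR, 6-FAM labeling and capillary electrophoresis; gain of signal versus DMSO.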

[15] = CCTE_Shafer_MEA_acute_AB: CCTE's Alamar Blue Assay for Cytotoxicity in the Neural Acute Assay, Shafer Lab (AID 2284069; active means hit-call score of the fitted dose curve at least 0.9, where 1 is the maximum;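 further: active compounds lower the viability signal compared with DMSO wells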)
Method in brief: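 Resazurin reduction (CellTiter Blue, 1:6 in fresh medium) read at ex 544/em 590 nm marks viability loss relative to DMSO. Cells: primary rat cortical neuron networks on microelectrode arrays, treated after baseline recording at 13 or 15 days in vitro.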

[16] = target: chimpanzee Androgen Receptor (AR), AR (gene 747460) (UniProt O97775); assay: NVS_NR_cAR: NovaScreen (NVS) Nuclear Receptor Binding Assay for chimpanzee Androgen Receptor (AR) (AID 2283346; active means hit-call score of the fitted dose curve at least 0.9, where 1 is the maximum;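 further: radioligand displacement from AR measured by scintillation counting in a cell-free assay; a loss of bound radioligand signal versus DMSO counts as binding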)
Method in brief: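 Radioligand binding to chimpanzee AR expressed in Sf9/Sf21 cells, cell-free, measured 72 h after dosing by lysate-based scintillation counting. Loss of signal vs DMSO; initial duplicate screen at 25 uM, actives retested in concentration series.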

[17] = tested on: TTR (gene 7276); assay: CCTE_GLTED_hTTR_0.125uM: CCTE's human Transthyretin (hTTR) Inhibition Assay, with 0.125uM TTR, Great Lakes Toxicology and Ecology Division (GLTED) Lab (AID 2284431);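 further: hits lower the fluorescence signal relative to DMSO baseline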
Method in brief: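 Activity is defined as decreased ANSA fluorescence (ex 380, em 475) from human transthyretin, 0.125uM, following 2-hour chemical exposure in a cell-free setup, with DMSO as baseline.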

Sequence of human Phosphodiesterase 10 (PDE10), PDE10A (gene 10846) (Q9Y233 whole entry, looked up): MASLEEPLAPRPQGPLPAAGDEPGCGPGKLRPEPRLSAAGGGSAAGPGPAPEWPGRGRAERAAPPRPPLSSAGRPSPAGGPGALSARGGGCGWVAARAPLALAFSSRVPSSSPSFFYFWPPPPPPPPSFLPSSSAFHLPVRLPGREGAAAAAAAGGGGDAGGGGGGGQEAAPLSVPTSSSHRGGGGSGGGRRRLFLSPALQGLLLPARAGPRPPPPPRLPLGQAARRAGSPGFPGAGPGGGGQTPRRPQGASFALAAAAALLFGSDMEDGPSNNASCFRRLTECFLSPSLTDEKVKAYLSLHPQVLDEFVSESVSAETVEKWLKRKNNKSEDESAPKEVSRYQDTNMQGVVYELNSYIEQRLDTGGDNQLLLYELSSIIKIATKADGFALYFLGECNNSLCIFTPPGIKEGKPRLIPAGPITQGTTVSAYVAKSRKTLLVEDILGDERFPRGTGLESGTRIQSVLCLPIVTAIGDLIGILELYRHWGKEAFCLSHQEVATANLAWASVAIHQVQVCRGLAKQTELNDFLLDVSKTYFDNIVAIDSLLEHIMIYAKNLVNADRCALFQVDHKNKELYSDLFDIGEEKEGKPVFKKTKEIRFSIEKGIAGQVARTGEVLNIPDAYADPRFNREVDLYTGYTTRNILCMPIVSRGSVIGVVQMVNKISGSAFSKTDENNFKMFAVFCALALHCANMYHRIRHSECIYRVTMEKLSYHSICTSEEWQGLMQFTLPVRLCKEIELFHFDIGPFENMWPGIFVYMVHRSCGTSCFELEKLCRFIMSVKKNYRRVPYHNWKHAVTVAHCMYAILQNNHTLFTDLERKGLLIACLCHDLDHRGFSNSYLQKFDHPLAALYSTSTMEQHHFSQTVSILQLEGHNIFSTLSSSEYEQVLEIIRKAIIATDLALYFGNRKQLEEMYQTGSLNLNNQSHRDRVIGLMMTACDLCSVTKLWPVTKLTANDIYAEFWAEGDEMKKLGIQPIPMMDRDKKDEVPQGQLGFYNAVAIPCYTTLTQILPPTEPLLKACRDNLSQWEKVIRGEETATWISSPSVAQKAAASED
Sequence of Retinoic acid receptor alpha (Homo sapiens) (P10276 whole entry, looked up, the tested form may be a part): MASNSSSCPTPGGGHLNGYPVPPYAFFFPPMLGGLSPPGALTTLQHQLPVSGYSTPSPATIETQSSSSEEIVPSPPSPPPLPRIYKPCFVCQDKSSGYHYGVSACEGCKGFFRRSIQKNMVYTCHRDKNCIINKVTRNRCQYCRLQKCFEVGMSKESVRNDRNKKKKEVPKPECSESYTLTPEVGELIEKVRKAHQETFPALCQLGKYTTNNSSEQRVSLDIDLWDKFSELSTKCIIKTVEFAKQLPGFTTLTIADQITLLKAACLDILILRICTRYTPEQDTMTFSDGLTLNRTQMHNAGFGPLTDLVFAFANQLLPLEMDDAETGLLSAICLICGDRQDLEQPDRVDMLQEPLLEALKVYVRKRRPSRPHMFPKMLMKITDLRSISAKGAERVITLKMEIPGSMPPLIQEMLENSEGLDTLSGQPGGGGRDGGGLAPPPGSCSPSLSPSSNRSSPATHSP
Sequence of Estrogen receptor (Homo sapiens) (P03372 whole entry, looked up, the tested form may be a part): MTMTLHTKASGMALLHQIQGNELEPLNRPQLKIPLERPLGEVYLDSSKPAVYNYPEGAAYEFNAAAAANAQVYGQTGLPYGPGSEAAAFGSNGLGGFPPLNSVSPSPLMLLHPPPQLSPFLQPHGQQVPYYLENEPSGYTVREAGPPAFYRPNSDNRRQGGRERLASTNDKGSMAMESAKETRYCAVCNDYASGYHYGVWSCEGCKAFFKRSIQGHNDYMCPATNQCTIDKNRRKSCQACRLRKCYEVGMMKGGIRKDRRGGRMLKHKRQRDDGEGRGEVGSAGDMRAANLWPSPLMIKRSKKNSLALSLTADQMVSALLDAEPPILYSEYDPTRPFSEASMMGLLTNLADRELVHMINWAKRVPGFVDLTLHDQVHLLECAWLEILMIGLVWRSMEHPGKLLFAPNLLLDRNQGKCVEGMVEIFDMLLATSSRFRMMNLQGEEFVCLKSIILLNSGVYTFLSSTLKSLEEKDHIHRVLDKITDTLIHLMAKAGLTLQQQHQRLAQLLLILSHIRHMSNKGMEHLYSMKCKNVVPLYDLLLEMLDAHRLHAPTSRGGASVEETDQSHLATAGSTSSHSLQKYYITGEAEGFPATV
Sequence of human Peripheral-type Benzodiazepine Receptor (PBR), TSPO (gene 706) (P30536 whole entry, looked up): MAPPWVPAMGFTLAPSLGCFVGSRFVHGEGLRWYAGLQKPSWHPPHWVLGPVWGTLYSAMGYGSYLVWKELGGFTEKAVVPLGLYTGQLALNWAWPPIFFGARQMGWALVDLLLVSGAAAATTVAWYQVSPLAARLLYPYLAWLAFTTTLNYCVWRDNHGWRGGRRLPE
Sequence of rat Peripheral-type Benzodiazepine Receptor (PBR), Tspo (gene 24230) (P16257 whole entry, looked up): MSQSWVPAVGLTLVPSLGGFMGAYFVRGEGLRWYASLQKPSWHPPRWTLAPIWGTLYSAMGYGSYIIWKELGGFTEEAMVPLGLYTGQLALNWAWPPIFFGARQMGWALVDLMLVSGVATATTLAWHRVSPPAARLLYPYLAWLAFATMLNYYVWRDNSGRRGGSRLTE
Sequence of chimpanzee Androgen Receptor (AR), AR (gene 747460) (O97775 whole entry, looked up): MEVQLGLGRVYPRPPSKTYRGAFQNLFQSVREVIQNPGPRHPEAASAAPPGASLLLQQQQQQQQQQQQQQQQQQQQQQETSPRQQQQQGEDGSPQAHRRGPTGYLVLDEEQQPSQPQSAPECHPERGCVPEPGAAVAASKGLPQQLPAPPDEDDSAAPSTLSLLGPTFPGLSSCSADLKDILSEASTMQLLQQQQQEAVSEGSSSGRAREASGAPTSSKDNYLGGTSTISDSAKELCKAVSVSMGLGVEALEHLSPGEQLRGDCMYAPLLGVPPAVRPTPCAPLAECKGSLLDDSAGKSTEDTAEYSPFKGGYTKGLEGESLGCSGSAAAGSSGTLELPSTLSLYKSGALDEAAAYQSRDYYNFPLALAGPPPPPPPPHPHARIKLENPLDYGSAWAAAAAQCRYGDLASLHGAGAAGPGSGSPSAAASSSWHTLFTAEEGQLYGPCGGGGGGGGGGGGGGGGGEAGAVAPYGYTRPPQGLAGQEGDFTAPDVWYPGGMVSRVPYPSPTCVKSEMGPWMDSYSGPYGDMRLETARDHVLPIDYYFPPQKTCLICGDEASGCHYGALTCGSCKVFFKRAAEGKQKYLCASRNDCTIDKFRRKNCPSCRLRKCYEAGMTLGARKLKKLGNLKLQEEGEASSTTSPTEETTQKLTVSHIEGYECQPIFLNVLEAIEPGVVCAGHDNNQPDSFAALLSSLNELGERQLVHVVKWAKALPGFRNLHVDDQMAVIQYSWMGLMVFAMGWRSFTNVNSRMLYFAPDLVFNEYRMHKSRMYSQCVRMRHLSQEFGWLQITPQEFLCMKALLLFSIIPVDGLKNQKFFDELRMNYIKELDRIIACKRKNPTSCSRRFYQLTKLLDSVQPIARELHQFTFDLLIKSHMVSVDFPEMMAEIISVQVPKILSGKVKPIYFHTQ

O=C(C(=O)c1ccccc1)c1ccccc1
outcome [1]: inactive
outcome [2]: inactive
outcome [3]: inactive
AC50 [4]: 9.56 µM (active)
AC50 [5]: 1.86 µM (active)
outcome [6]: inactive
outcome [7]: inactive
outcome [8]: inactive
outcome [9]: inactive
outcome [10]: inactive

Oc1ccc(Cl)cc1C1CCCC1
AC50 [11]: 4.12 µM (active)

CCCCOC(=O)COc1ccc(Cl)cc1Cl
outcome [12]: inactive

O=C(O)c1ccccc1C(=O)O
outcome [12]: inactive

CCC(C)NC(N)=O (stereo not drawn)
outcome [11]: inactive
outcome [13]: inactive

CCOc1ccc2c(c1)C(C)CC(C)(C)N2 (stereo not drawn)
outcome [14]: inactive

N#CCN(CC#N)CCN(CC#N)CC#N
AC50 [13]: 12.1 µM (active)

NC(N)=Nc1nc(CSCCC(N)=NS(N)(=O)=O)cs1
outcome [11]: inactive
outcome [15]: inactive

CO[Si](CCCNCCN)(OC)OC
outcome [14]: inactive

COC(=O)/C=C\C(=O)OC
outcome [1]: inactive
outcome [2]: inactive
outcome [3]: inactive
outcome [13]: inactive
outcome [16]: inactive
outcome [6]: inactive
outcome [7]: inactive
outcome [8]: inactive
outcome [9]: inactive
outcome [10]: inactive

O=C(c1ccccc1)c1ccccc1O
AC50 [17]: 1.05 µM (active)

c1cc[c]([Bi]([c]2ccccc2)[c]2ccccc2)cc1
AC50 [11]: 4.16 µM (active)

CCOC(=O)CC(=O)OCC
outcome [14]: inactive
